# Measurements: ChEMBL document CHEMBL3988442, “University of Dundee, Small-Polar-MMV Screening Library” (2021)
# In all, about 48,000 compounds went through this assay and about 13,000 (27%) showed an effect of 50% or more. Some of the results follow.
# Test system: Wolbachia pipientis
# Assay: Anti-Wolbachia Cell-Based Screen
# Format: functional
# Design: scale not given: in the data most compounds retested in dose-response had high values
# Details: 5 µM
row,SMILES,Percent Effect
1,COc1c(C)cnc(CN(C)C(=O)Nc2ccc3c(c2)CCO3)c1C,3.992%
2,Cc1occc1C(=O)N1C[C@@H](C(=O)N2CCCCO2)C[C@H]2OCC[C@H]21,-3.518%
3,Cl.O=C(NCC1CCCO1)c1cc(-c2ccncc2)c2cnccc2n1 (stereo not given),81.36%
4,O=C(NCC1CCCN(C(=O)NCCc2ccccc2)C1)c1ccco1 (stereo not given),-12.18%
5,CN(CCN1CCN(c2ccccc2)CC1)C(=O)Nc1ccncc1,-6.47%
6,CCc1nc(CN(C)C(=O)NC(C)c2cccc(NC(C)=O)c2)cs1 (stereo not given),4.996%
7,O=C(NCc1nncn1C1CC1)c1ccc(F)c(COCC2CC2)c1,-29.13%
8,CCC(C)NS(=O)(=O)Cc1cccc(NC(=O)C2=CCCC2)c1 (stereo not given),-11.93%
9,COCc1nc(Cn2ncn3cccc3c2=O)no1,10.93%
10,CC(=O)N1N=C(c2ccccc2)OC1C(=O)NCCN(C(C)C)C(C)C (stereo not given),125.8%
11,Cc1cc(N2CCC3(CCCN(CCO)C3=O)C2)nc(C)c1C#N (stereo not given),111%
12,O=C1CN(CC2CC2)Cc2nc(NCCc3ccccn3)sc21,91.68%
13,Cc1nc2cc(-c3nccn3C)nn2c(N2CCCC(CO)C2)c1C (stereo not given),68.35%
14,CNS(=O)(=O)c1cccc(C(C)NCc2ccccc2)c1 (stereo not given),-4.826%
15,CCCn1ccnc1CN1CCc2[nH]cnc2C1Cc1ccccc1 (stereo not given),-1.947%
16,CCOc1ccccc1CN(CC)Cc1ccc(S(=O)(=O)NC)cc1,14.99%
17,COc1ncccc1C(=O)N1CCC(CNC(C)=O)CC1,-0.8543%
18,O=C(Cn1c(=O)nc2n1C(=O)N(c1ccccc1)C2)Nc1ccccc1,2.08%
19,Cc1nc2cc(C(=O)N3C[C@@H](NS(C)(=O)=O)[C@H](C(C)C)C3)ccc2[nH]1,-4.009%
20,C[C@@H]1CN(C(=O)c2cnc(C3CC3)nc2)CC[C@@]1(O)C1CCOCC1,-14.06%
21,CCS(=O)(=O)CC(=O)Nc1ccc2oc(C3CC3)nc2c1,-4.895%
22,O=C(c1cnc(-c2noc3cc(N4CCCC4)ccc23)s1)N1CCCC1,0.8579%
23,CC(CNS(C)(=O)=O)Oc1cccc(Cl)c1 (stereo not given),-10.77%
24,Cc1nnc(N2CCO[C@H]3[C@@H](OCc4ccccn4)CC[C@@H]32)s1.O=C(O)C(F)(F)F.O=C(O)C(F)(F)F,0.4576%
25,CN(C)C(=O)N1Cc2ncn(C)c2C(COCC2CCOCC2)C1.O=C(O)C(F)(F)F (stereo not given),-8.2%

row,SMILES,Percent Effect
1,Cc1cc(C)cc(CN2C[C@@H]3OCCN(CC(=O)N(C)C)[C@@H]3C2)c1.O=C(O)C(F)(F)F,122.5%
2,O=C(c1cc2ccccc2s1)N1CCC(C(=O)O)(n2cccn2)CC1,-13.71%
3,CS(=O)(=O)c1ccc(NC(=O)NCc2ccc3c(c2)CCC3)cn1,2.355%
4,CC(C)S(=O)(=O)N1CCCC(c2nnc(Cn3ccnc3)n2C)C1 (stereo not given),-6.159%
5,OCc1ccc(N2CCN(c3ncccn3)CC2)c(F)c1,10.85%
6,CCn1cc2c(n1)C(COC)CN(Cc1ccoc1)C2 (stereo not given),-1.069%
7,CCCC(C)NC(=O)c1ccc(-c2ccco2)[nH]c1=O (stereo not given),12.91%
8,Cc1nc(C)n(CC2CCCCN2CCCO)n1 (stereo not given),0.7848%
9,CS(=O)(=O)NCc1cc2n(n1)CCCN(Cc1cc3ccccc3o1)C2,0.8182%
10,COCCC(=O)N1CCCC1c1nc(O)cc(-c2ccccn2)n1 (stereo not given),100.3%
11,Cc1ccc(-c2nnc(CN3CCCC(O)(CO)CC3)o2)n1C (stereo not given),-4.067%
12,CCSc1nc(N)c(NC(=O)c2ccc(OC)c(OC)c2)c(=O)[nH]1,-7.588%
13,O=C(O)C(F)(F)F.O=C([C@H]1CCCO1)N1CCOC2(CCCN(c3ncccc3F)C2)C1 (stereo not given in full),94.35%
14,Cc1nc(C)n(CC2CCCN2CCCc2nc3ccccc3o2)n1 (stereo not given),115.5%
15,CCC(C(=O)NC1(COC)CCCC1)n1cccn1 (stereo not given),10.41%
16,COC(=O)c1sccc1S(=O)(=O)N1CCC(Oc2cccc(C)n2)CC1,-4.236%
17,COCCNC(=O)c1nc(-c2cn(C)cn2)n2ccccc12,37.4%
18,O=C(CC1OCCc2ccsc21)NCC1CC1 (stereo not given),-1.416%
19,COCCN1CCC(CN(CC2CCCO2)C(=O)C2CCOCC2)CC1 (stereo not given),95.06%
20,Cl.NCC(=O)N1CCCC1c1nccnc1Nc1ncccn1 (stereo not given),117.8%
21,COc1cc(N2C[C@@H]3COC[C@]3(C(=O)NCc3ccccn3)C2)ncn1,-14.4%
22,CO[C@H]1CCN(c2nnc(C)s2)C[C@@H]1Cc1cccc(C)c1.O=C(O)C(F)(F)F,71.03%
23,Cc1nccn1C1CCCN(C(=O)c2ccc3c(c2)OCCCO3)C1 (stereo not given),112.3%
24,Cc1cc(NC(=O)CN2CCn3c(C)nnc3C2)no1,3.854%
25,CC(C)n1ccc(C(=O)N2CCCC(n3cncn3)C2)n1 (stereo not given),105.9%

row,SMILES,Percent Effect
1,O=C(NCCc1ccncc1)[C@H]1C[C@@H]2CCN(c3nncs3)C[C@H]2O1,96.02%
2,Cc1ccccc1-c1cncc(C2CCN(S(=O)(=O)N(C)C)CC2)n1,110.9%
3,Cc1nccc(-c2cccc(NCC(=O)N3CCCCCCC3)c2)n1,4.13%
4,c1cnc(N2CCCC(c3cncc(-n4ccnc4)n3)C2)nc1 (stereo not given),115.9%
5,CCC(C)(CC(=O)OC)NCc1c(C)noc1C (stereo not given),-10.12%
6,CNC(=O)N1CC[C@@H]2CN(CCc3cccc(OC)c3)S(=O)(=O)[C@@H]2CC1,-2.748%
7,COc1cccc(Cl)c1C(C(=O)O)N(C)Cc1c(C)n[nH]c1C (stereo not given),-23.52%
8,O=C1NCCCCC1NC(=O)C1(c2cccc(Cl)c2)CC1 (stereo not given),-14.19%
9,CCn1ccnc1CNc1nccc(-c2c(C)nn(C)c2C)n1,-9.163%
10,O=C(C1CC1)N1CCC(C(=O)N2CCC(c3ccc(F)cc3)C2)CC1 (stereo not given),-1.259%
11,CCCN(CC)C(=O)c1ncn2c1CN(C)S(=O)(=O)c1ccccc1-2,93.03%
12,Clc1ccc(C2(NCc3noc(C4CC4)n3)CCC2)cc1,3.298%
13,CC(CC#N)N(C)Cc1ccccc1Cl (stereo not given),14.98%
14,O=S(=O)(N1CCOCC1)N1CCOC(CCc2ccccc2)C1 (stereo not given),-18.19%
15,CS(=O)(=O)NC1CCCN(C(=O)NCc2cccnc2)C1 (stereo not given),-6.706%
16,c1cc(CNCC2Cn3nncc3CO2)ccn1 (stereo not given),7.838%
17,O=C(NCC(O)c1ccc(F)cc1F)c1ccccc1 (stereo not given),4.07%
18,CC(C)COC(=O)N1CCCN(Cc2nnc(C(C)(C)C)o2)CC1,-7.056%
19,Cc1oc(-c2ccsc2)nc1CN1CC[C@@H]2CCCC[C@H]2C1,16.57%
20,CSc1nccn1-c1cccc(C(=O)NCCC(=O)NC(C)C)c1,87.94%
21,CC(C)CN1CCc2[nH]cnc2C12CCN(C(=O)c1cncn1C)CC2,-0.9954%
22,CCCNC(=O)COc1cccc(-c2nc(C(C)C)no2)c1,120.4%
23,CC(=O)c1cccc(OCCCC(=O)N(C)Cc2cnc(C)s2)c1,-4.275%
24,Cc1nnn2c1COCC(CNC(=O)c1ccc3[nH]ccc3c1)C2 (stereo not given),13.15%
25,CC(NC(=O)NC1CCN(CC2CCCC2)CC1)c1nccs1 (stereo not given),-2.566%

row,SMILES,Percent Effect
1,O=C(c1ccoc1)N1Cc2cnn(CC3CC3)c2C(COCC2CC2)C1 (stereo not given),83.82%
2,Cc1occc1-c1nc(NC2CCCC2)ncc1-c1ccccn1,77.82%
3,CNC(=O)C1CN(c2cc(C)ncn2)CCN1Cc1ccccc1 (stereo not given),91.54%
4,CN(C)c1ncc2c(O)nc(C3CCCNC3)cc2n1 (stereo not given),88.81%
5,CCC1CN(C(=O)c2cnc(-c3cnn(C)c3)s2)CCO1 (stereo not given),-21.53%
6,CC(C)(C)c1ncc2c(n1)CN(C(=O)c1ccncc1)C2,6.547%
7,CC(=O)N1CCN(c2cc(-c3ccccc3)nc3c(C)c(C)nn23)CC1,-0.0371%
8,CS(=O)(=O)N1CC2(CCCN(C3COC3)C2)Cc2ccccc21 (stereo not given),116.4%
9,CC(C)c1cc(C(=O)N2C[C@@H](C)[C@](O)(C3CC3)C2)[nH]n1,9.432%
10,Cc1noc(C)c1CN(C)C(=O)C1CCCCN1CC(C)C (stereo not given),0.6295%
11,O=C(c1cc(CC2(NCc3ccccc3)COC2)no1)N1CCCCC1,5.452%
12,Cc1ccccc1COCCOCn1c(C)cc(=O)[nH]c1=O,116.8%
13,Cn1nc(C2CCCN(C(=O)CO)C2)cc1O (stereo not given),-7.33%
14,CCCc1noc(CCC(=O)N2CCCC2Cn2cc(C)cn2)n1 (stereo not given),127.2%
15,CN(Cc1ccc(C2CC(=O)Nc3cc4[nH]ncc4cc32)o1)S(C)(=O)=O (stereo not given),6.583%
16,COc1ccc(OCCN2CCOCS2(=O)=O)cc1,-3.078%
17,CN(C)CC(=O)N1CCC2(CCc3cc(-c4cccnc4)ccc32)CC1.O=C(O)C(F)(F)F.O=C(O)C(F)(F)F,1.059%
18,CN(C)Cc1nnc2n1CCN(c1cnccn1)CC2.O=C(O)C(F)(F)F,-7.956%
19,Cc1nn(C)c2nc(-c3ccccn3)nc(NC[C@@H]3CCCO3)c12,-8.15%
20,O=c1[nH]nc2c(S(=O)(=O)N3CCCCC3)cccn12,132.6%
21,CC(C(=O)Nc1ccc(C#N)cc1)N1CCc2ccccc21 (stereo not given),-0.338%
22,COCCN1C(=O)CCC12CCN(C(=O)CNC(C)=O)CC2,102.7%
23,Cc1cc(=O)c2ccccc2n1CC1CCNC1 (stereo not given),4.531%
24,O=C(N1CCCC1)N1CCn2c(nnc2C2CCCN2)C1 (stereo not given),124.8%
25,CC(=O)N[C@@H]1CN(C2CCN(c3cccc(Cl)c3)CC2)C[C@H]1C(C)C,15.95%
